Assay results: PubChem BioAssay
The source made the active and inactive calls. Unless noted, how the calls were made is not given here.

Columns and labels:
[1] = anti-His antibody binders, primary screen, artefact control for SMM control protein annotation, biochemical, small-molecule microarray, 635 nm fluorescence (AID 1128); conditions: anti-His Alexa647 antibody binding, higher = more signal;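 further: score merges feature fluorescence with signal-to-noise for each printed compound spot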
[2] = tested on: Human papillomavirus type 1a E7 protein (residues 1-88); test: HPV1a E7 small-molecule binders, primary screen, biochemical, small-molecule microarray, residues 1-88, 635 nm (AID 1129); conditions: small-molecule microarray binding, fluorescence 635 nm; higher = more signal
[3] = biological target: Focal adhesion kinase 1 (Homo sapiens) (UniProt Q05397); test: small-molecule microarray binders of FAK, primary screen, biochemical, 635/667 nm fluorescence, BSA, DTT (AID 1130); conditions: PTK2 binding, 635 nm fluorescence, higher = more signal;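 further: composite of spot emission at 667 nm and signal to noise over triplicate slides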
[4] = tested on: Fibrinogen (Alexa647-labelled); test: fibrinogen binders on compound microarrays, profiling panel, artefact control for SMM control-protein annotation, biochemical, small-molecule microarray, 635/667 nm fluorescence (AID 1131); conditions: fibrinogen-A647 binding fluorescence, higher = more signal;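 further: z-score merges 667 nm fluorescence with per-spot signal-to-noise over triplicate slides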
[5] = biological target: Follistatin (Homo sapiens) (UniProt P19883); test: follistatin binders on small-molecule microarrays, primary screen, biochemical, small-molecule microarray, 635/667 nm fluorescence (AID 1132); conditions: FST binding, 635 nm fluorescence, higher = more signal
[6] = biological target: Fibroblast growth factor 2 (Homo sapiens) (UniProt P09038); test: FGF2 binders on small-molecule microarrays, primary screen, biochemical, small-molecule microarray, 635/667 nm fluorescence (AID 1133); conditions: small-molecule microarray binding, FGF2, fluorescence 635/667; higher = more signal
[7] = mitochondrial membrane potential change in A549 cells, profiling panel, cell-based, JC-1 fluorescence, basal, 24 h, 100 nL (AID 1138); conditions: higher = more signal;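 further: A549 lung adenocarcinoma cells under basal conditions with no added stimulus; test concentration not given here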
Lefty1 = Lefty1 binders on small-molecule microarrays, primary screen, biochemical, small-molecule microarray, 635/667 nm fluorescence (AID 1139); conditions: small-molecule microarray binding, fluorescence 635/667; higher = more signal
[8] = tested on: wheat germ agglutinin (Triticum aestivum), Alexa647-labelled; test: wheat germ agglutinin binders on compound microarrays, profiling panel, artefact control for SMM control-protein annotation, biochemical, small-molecule microarray, 635/667 nm fluorescence (AID 1140); conditions: WGA-A647 binding, 635 nm fluorescence, higher = more signal;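 further: score merges 667 nm feature emission with signal to noise over triplicate slides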
[9] = biological target: Luciferin 4-monooxygenase (Photinus pyralis) (UniProt P08659); test: firefly luciferase enzyme inhibitors, primary screen, biochemical, luminescence, purified enzyme, 2006 set (AID 1141); conditions: SteadyGlo luminescence, 30 min, higher = more signal, called active from +8 up or from −8 down;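 further: cell-free assay with purified firefly luciferase at 100 ng per well in PBS; test concentration not given here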
[10] = tested on: Wnt5a (protein binding on small-molecule microarray); test: Wnt5a binders on small-molecule microarray, primary screen, biophysical, 635/667 nm fluorescence (AID 1142); conditions: 635 nm fluorescence, higher = more signal;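 further: fluorescence read at 667 nm with signal to noise per printed feature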
[11] = cell viability in Huh7 cells, primary screen, cytotoxicity control for HCV replication inhibitor project, CellTiter-Glo luminescence, basal, 48 h (AID 1143); conditions: Huh7 HCV replicon, higher = more signal, called active from +8 up or from −8 down;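 further: Huh7 hepatoma cells carrying a hepatitis C replication reporter with no stimulus; test concentration not given here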
[12] = P. aeruginosa biofilm formation inhibitors, primary screen, PAO1 strain, BacTiter-Glo luminescence, LB-PBS (AID 1144); conditions: 12 h, higher = more signal
[13] = CREB reporter modulators without forskolin, primary screen, cell-based, PC12, CRE-LacZ reporter, unstimulated (AID 1145); conditions: no forskolin, luminescence, 4.5 h, higher = more signal, called active from +8 up or from −8 down
[14] = CREB reporter modulators under forskolin, primary screen, cell-based, PC12, CRE-LacZ reporter, forskolin-stimulated (AID 1146); conditions: luminescence, 4.5 h, higher = more signal, called active from +8 up or from −8 down;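 further: PC12 cells with 6xCRE LacZ reporter stimulated by forskolin 10 µM; beta-galactosidase reporter signal reflecting CREB driven transcription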
[15] = biological target: Streptavidin (Streptomyces avidinii) (UniProt P22629); test: streptavidin binders on small-molecule microarray, primary screen, artefact control for SMM compound annotation, biophysical, 635/667 nm fluorescence (AID 1147); conditions: streptavidin binding, higher = more signal;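 further: signal reflects streptavidin binding to arrayed compounds as a control protein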
[16] = small-molecule binders of probe aInhba, primary screen, biochemical, small-molecule microarray, 635/667 nm fluorescence (AID 1148); conditions: higher = more signal;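 further: score merges 667nm spot fluorescence with signal-to-noise for antibody binding to printed compounds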
Torsin-1A (Homo sapiens) [17] = biological target: Torsin-1A (Homo sapiens) (UniProt O14656); test: torsin A binders from cell lysate, primary screen, small-molecule microarray, wild-type, 635/667 nm (AID 1149); conditions: COS7 hTOR1A-WT lysate, 635 nm fluorescence, higher = more signal
Torsin-1A (Homo sapiens) [18] = biological target: Torsin-1A (Homo sapiens) (UniProt O14656); test: small-molecule binders of mutant TOR1A in lysate, primary screen, cell lysate, small-molecule microarray, COS7 lysate, 635/667 nm fluorescence (AID 1150); conditions: COS7 hTOR1A mutant lysate, 635 nm fluorescence, higher = more signal;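 further: score pools 667 nm emission and signal to noise measuring lysate protein binding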
[19] = tested on: Sonic hedgehog protein (Shh); test: small-molecule binders of Shh protein, primary screen, biochemical, small-molecule microarray, 635/667 nm fluorescence (AID 1151); conditions: small-molecule microarray binding, 635 nm fluorescence; higher = more signal;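 further: Shh protein binding to compounds spotted on small-molecule microarray slides; score combines spot fluorescence intensity with signal-to-noise across triplicate slides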

Chain of Streptavidin (Streptomyces avidinii) (P22629 whole entry, looked up): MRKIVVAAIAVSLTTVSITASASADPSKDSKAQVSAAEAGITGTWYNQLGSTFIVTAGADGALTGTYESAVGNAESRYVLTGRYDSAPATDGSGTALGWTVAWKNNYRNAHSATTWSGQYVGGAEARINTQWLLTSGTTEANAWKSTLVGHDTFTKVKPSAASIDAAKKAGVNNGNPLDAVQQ
Chain of Focal adhesion kinase 1 (Homo sapiens) (Q05397 whole entry, looked up): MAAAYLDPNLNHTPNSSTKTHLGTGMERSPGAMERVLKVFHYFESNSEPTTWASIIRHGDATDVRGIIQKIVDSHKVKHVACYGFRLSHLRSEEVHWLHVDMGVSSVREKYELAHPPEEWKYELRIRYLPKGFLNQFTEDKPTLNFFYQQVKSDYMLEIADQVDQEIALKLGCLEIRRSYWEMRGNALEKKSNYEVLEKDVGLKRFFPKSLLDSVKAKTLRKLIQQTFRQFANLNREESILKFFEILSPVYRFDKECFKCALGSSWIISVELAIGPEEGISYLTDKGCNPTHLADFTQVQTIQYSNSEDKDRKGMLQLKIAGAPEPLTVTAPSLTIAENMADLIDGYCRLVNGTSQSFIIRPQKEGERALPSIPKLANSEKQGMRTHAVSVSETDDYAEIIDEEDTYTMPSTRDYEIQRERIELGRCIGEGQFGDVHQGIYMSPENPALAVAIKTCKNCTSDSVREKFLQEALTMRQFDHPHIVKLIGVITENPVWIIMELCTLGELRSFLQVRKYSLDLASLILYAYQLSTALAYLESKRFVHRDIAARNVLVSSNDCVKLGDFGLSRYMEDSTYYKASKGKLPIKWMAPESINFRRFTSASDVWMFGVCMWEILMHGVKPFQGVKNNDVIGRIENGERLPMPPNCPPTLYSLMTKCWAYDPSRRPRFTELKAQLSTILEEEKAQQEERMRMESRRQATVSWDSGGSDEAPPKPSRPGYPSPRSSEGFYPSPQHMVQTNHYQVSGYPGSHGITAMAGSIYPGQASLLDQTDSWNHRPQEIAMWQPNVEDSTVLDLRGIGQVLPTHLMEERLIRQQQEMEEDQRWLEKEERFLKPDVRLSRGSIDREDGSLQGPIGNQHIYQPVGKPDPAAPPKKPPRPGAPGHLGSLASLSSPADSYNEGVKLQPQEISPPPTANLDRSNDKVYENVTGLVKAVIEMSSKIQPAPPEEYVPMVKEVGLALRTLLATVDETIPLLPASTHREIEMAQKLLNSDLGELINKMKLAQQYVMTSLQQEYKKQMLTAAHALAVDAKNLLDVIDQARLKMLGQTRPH
Chain of Torsin-1A (Homo sapiens) (O14656 whole entry, looked up): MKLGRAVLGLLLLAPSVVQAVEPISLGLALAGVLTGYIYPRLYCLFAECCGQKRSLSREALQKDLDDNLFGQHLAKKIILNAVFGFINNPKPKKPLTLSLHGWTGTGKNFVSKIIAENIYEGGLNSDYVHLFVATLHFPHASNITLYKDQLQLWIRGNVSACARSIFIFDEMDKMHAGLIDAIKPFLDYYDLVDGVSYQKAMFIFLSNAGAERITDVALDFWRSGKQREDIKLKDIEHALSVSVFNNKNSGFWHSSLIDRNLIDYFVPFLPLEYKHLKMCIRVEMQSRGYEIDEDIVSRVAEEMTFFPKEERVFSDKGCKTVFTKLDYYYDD
Chain of Luciferin 4-monooxygenase (Photinus pyralis) (P08659 whole entry, looked up): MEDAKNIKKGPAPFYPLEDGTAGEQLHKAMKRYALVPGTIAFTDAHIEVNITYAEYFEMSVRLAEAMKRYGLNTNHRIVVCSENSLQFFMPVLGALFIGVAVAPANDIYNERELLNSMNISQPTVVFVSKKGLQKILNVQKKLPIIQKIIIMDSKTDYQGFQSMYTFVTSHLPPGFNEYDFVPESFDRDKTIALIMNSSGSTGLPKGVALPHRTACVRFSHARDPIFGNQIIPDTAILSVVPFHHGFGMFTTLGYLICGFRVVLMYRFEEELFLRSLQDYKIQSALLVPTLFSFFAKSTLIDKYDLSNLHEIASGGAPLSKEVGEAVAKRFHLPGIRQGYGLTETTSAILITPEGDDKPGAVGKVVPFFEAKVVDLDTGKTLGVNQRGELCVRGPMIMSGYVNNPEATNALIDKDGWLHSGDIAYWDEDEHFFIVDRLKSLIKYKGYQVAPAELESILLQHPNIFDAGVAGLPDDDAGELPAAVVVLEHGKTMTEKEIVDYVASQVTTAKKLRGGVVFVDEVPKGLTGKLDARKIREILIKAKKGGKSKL
Chain of Follistatin (Homo sapiens) (P19883 whole entry, looked up): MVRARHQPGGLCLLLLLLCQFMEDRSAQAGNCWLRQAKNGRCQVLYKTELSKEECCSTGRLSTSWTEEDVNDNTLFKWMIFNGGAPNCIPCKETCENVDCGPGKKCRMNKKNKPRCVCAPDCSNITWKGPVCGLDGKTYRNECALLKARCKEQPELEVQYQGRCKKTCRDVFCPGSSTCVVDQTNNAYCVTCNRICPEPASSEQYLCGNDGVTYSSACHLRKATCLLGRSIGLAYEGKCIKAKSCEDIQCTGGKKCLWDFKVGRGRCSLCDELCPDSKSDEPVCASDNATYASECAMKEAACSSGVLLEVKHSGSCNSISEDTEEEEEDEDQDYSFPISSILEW
Chain of Fibroblast growth factor 2 (Homo sapiens) (P09038 whole entry, looked up): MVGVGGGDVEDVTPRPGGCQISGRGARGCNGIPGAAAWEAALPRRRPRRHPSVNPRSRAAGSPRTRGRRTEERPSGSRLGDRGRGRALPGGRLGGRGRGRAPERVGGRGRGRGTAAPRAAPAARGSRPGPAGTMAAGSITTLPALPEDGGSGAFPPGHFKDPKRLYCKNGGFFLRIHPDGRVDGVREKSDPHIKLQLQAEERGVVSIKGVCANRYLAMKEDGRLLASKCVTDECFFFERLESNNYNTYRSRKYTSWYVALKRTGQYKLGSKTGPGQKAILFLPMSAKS

Compound | composite z-score [1] | composite z-score [2] | composite z-score [3] | composite z-score [4] | composite z-score [5] | composite z-score [6] | z-score [7] | composite z-score (Lefty1) | composite z-score [8] | z-score [9] | composite z-score [10] | z-score [11] | z-score [12] | z-score [13] | z-score [14] | composite z-score [15] | composite z-score [16] | composite z-score (Torsin-1A (Homo sapiens) [17]) | composite z-score (Torsin-1A (Homo sapiens) [18]) | composite z-score [19]
COc1ccc(CC[C@H](O)c2cccc(OCC(=O)OC(C)(C)C)c2)cc1 | 0.697 | 1.01 | 0.464 | 1.04 | 1.02 | 0.625 | 0.383 | 1.01 | 0.906 | 0.275 (inactive) | 0.42 | -3.93 (inactive) | -0.0717 (inactive) | 0.595 (inactive) | -0.251 (inactive) | 1.77 | 0.156 | 0.584 | 0.977 | 1.37
CCCCNC(=O)c1ccc(C#C[Si](C)(C)C)c(OC(C)=O)c1 | 0.312 | 0.689 | 0.193 | 0.0903 | 0.389 | 0.326 | -1.35 | 0.479 | -0.0014 | 0.229 (inactive) | -0.0504 | -0.155 (inactive) | 0.305 (inactive) | -0.773 (inactive) | 0.0361 (inactive) | 0.184 | -0.12 | 0.18 | 1.1 | 0.985
CCOC(=O)C[C@H]1[C@H](OC(=O)Cc2ccc3c(c2)OCO3)[C@@H](NC(=O)c2ccccc2)c2cc(OCCCO)ccc2N1C(=O)Cc1ccc(OC)cc1 | 0.752 | 0.263 | 0.161 | 0.792 | 0.19 | -0.027 | 0.291 | 0.305 | 0.674 | 0.296 (inactive) | -0.0328 | -1.82 (inactive) | -1.04 (inactive) | 2.31 (inactive) | -0.789 (inactive) | 0.662 | -0.045 | 0.693 | 0.749 | -0.256
C=C(COC)C(=O)CC[C@@H](OC(C)=O)c1ccc(OCCO)cc1 | 0.476 | -0.358 | -0.822 | -0.467 | 1.25 | 0.945 | -0.576 | 0.843 | 0.774 | -1.73 (inactive) | 0.284 | -0.354 (inactive) | -0.176 (inactive) | 0.625 (inactive) | 8.41 (active) | -0.0368 | -0.0523 | 1.82 | -0.241 | 1.64
CCCC[C@@H]1C[C@H]1[C@@H](NC(=O)Cc1ccccc1)c1ccc(Cl)cc1 | 1.84 | 1.18 | 1.53 | 1.02 | 0.841 | -0.272 | -2.79 | -0.297 | 1.25 | 0.957 (inactive) | 0.545 | -3.44 (inactive) | 1.19 (inactive) | 0.962 (inactive) | 0.56 (inactive) | 2.32 | -0.0002 | 0.578 | 0.311 | -0.22
COc1ccc(CCNC(=O)[C@@]2(Sc3ccc(C)cc3)CC(=O)N(C(C)C)[C@@H]2c2ccc(CO)cc2)cc1 | 0.8 | -0.594 | -0.13 | -1.3 | -0.616 | -1.26 | 0.339 | -0.919 | -0.29 | -0.424 (inactive) | -1.02 | -0.583 (inactive) | 0.305 (inactive) | 1.56 (inactive) | -0.519 (inactive) | -0.621 | -0.137 | 0.939 | 0.122 | -1.6
COCCOC(=O)N1C(=O)[C@@]2(c3cc(C#CC4=CCCCC4)ccc31)[C@H](C(=O)N1CCN(c3ncccn3)CC1)[C@H]1C(=O)O[C@H](c3ccccc3)[C@H](c3ccccc3)N1[C@@H]2c1ccccc1OCCO | 0.353 | 1.18 | 0.377 | 0.936 | 1.18 | 0.956 | -1.3 | 0.787 | 0.792 | -1.22 (inactive) | 0.337 | -5.9 (inactive) | -2.51 (inactive) | -2.11 (inactive) | -1.32 (inactive) | 0.496 | -0.0332 | 0.825 | 0.598 | 1.47
COCCOC(=O)N1C(=O)[C@@]2(c3cc(C#CC4(O)CCCCCC4)ccc31)[C@H](c1ccccc1OCCO)N1[C@H](c3ccccc3)[C@H](c3ccccc3)OC(=O)[C@H]1[C@@H]2C(=O)N1CCCCCCC1 | 0.663 | 1.23 | 0.504 | 0.733 | 1.45 | 1.09 | -0.768 | 1.37 | 1.29 | 0.144 (inactive) | 0.611 | -4.01 (inactive) | -0.977 (inactive) | -1.01 (inactive) | 0.881 (inactive) | 1.64 | 1.2 | 0.812 | 1.02 | 2.01
COCCCN1C(=O)[C@@]2(Cc3ccccc31)c1ccccc1C(=O)N(Cc1ccccc1OC)[C@H]2c1ccc(CO)cc1 | -1.44 | -0.717 | -0.725 | 0.0715 | -1.07 | -0.665 | 0.0581 | -0.566 | -0.0303 | -0.522 (inactive) | -0.0515 | 0.532 (inactive) | 0.53 (inactive) | 0.0279 (inactive) | 1.2 (inactive) | -0.111 | -0.108 | -0.596 | -0.274 | 0.0923
COC(=O)[C@@]1(CCS(=O)(=O)c2ccccc2)N=C(c2ccc(OCCCO)cc2)O[C@H]1c1ccccc1N=[N+]=[N-] | 1.65 | 1.21 | 0.621 | 0.757 | 0.993 | 0.89 | 0.797 | 0.162 | 0.647 | -1.93 (inactive) | 0.0174 | -3.08 (inactive) | -0.16 (inactive) | 0.377 (inactive) | -0.112 (inactive) | 0.586 | 0.0519 | 1.83 | 1.04 | 1.2
CC(C)C[C@H]1NC(=O)[C@@H](C)NC(=O)[C@@]23C(=O)N[C@@H](Cc4ccccc4)C2[C@H](C)[C@@]2(C)O[C@H]2C3/C=C/C/C=C\CNC1=O (stereo not given in full) | 1.35 | 0.633 | 0.82 | -0.212 | 0.746 | 0.238 | -0.0228 | 0.754 | 0.532 | -0.327 (inactive) | -0.134 | -0.332 (inactive) | 0.541 (inactive) | 1.94 (inactive) | -0.435 (inactive) | -0.535 | -0.218 | -0.0221 | -0.145 | 1.41
COC(=O)[C@@]1(Cc2ccc(OC)cc2)[C@@H]2[C@@H](CC(=O)[C@H]2CC(=O)C(=O)N2CCCC2)CN1C(=O)c1ccccc1 | 2.96 | 1.27 | 0.888 | 1 | 0.713 | -0.256 | 0.483 | -0.265 | 1.47 | 0.596 (inactive) | 2.07 | -2.82 (inactive) | -0.98 (inactive) | 0.779 (inactive) | -0.013 (inactive) | 1.7 | 1.69 | 0.774 | 1.27 | -0.566
